The results in this text go back to PubChem BioAssay (NCATS).

Values joined by “and” are separate entries in the source; they are usually repeats but may differ in a detail not shown here. Equal values may be shown once. Inconclusive results are not listed. Values without a mark were called inactive. Active and inactive are the calls of the source. Unless noted, calls follow the shape of the dose curve; as a rule, active = well fitted curve in the direction sought with a large enough effect; inconclusive = small, poorly fitted or top-dose-only effect, or another doubt; inactive = no such curve, though single readings can be large; an effect the other way counts as inactive or inconclusive.

Assay [1] can be described thus: qHTS assay for small molecule agonists of the antioxidant response element (ARE) signaling pathway measured by Nrf2-dependant transcriptional activity (AID 720636; active = well fitted curve in the direction sought with a large enough effect in the repeat runs; an effect the other way counts as inactive or inconclusive;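 also: HepG2 cells with an ARE-driven luciferase reporter; % of control where 0% means no effect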). Summed up: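 HepG2 ARE-luc reporter line, 1% dialyzed FBS; 6 hr attachment at 37 C, compound pinned in, 16 hr at 37 C/5% CO2; ONE-Glo, 30 min RT, luminescence read.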
Assay [2] can be described thus: qHTS assay for small molecule antagonists of the retinoid-related orphan receptor gamma (ROR-gamma) signaling pathway - cell viability counter screen (AID 720652; active = well fitted curve in the direction sought with a large enough effect in the repeat runs; an effect the other way counts as inactive or inconclusive;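 also: CHO reporter cells with doxycycline-induced ROR-gamma expression; series mostly up to about 92 µM; compound exposure lasted 16 hr before ATP read; % is scaled to controls: 0 for no effect and ±100 for the full control effect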). Summed up:
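ATP-based viability readout in the ROR-gamma reporter CHO cells after 16 hr compound exposure under doxycycline induction.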
A general note: Quantitative high-throughput screening tests each substance at several concentrations.

The nature of assay [3]: qHTS assay for small molecule agonists of the antioxidant response element (ARE) signaling pathway measured by Nrf2-dependant transcriptional activity - cell viability counter screen (AID 720653; active = well fitted curve in the direction sought with a large enough effect in the repeat runs; an effect the other way counts as inactive or inconclusive; also: % is scaled to controls: 0 for no effect and ±100 for the full control effect). The following applies: ARE-bla HepG2 viability, CellTiter-Glo ATP luminescence, 16 h; max response: hits give low values. Summed up:
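ARE-bla HepG2 cells treated with compounds for 16 h at 37C; this counter screen measures viability as intracellular ATP by CellTiter-Glo luminescence after 30 min at room temperature.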

Assay [4] can be described thus: qHTS Assay for Identifying Gametocytocidal Compounds (AID 743244).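 Also: % is scaled to controls: 0 for no effect and ±100 for the full control effect; actives lower the fluorescent signal which means gametocytes are killed.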 The following applies: P. falciparum 3D7 stage III-V gametocytes, alamarBlue, 72 h; max response: hits give low values. Summed up:
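Viability read-out was resazurin reduction (alamarBlue, 24 h) measured at Ex 525/Em 598 nm. Beforehand, late-stage (III-V) 3D7 P. falciparum gametocytes at 20,000 cells/well were incubated with compound 72 h at 37C under 5% CO2.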

Assay [5] can be described thus: qHTS assay for cell viability of HEK293 cells (AID 743288). Also: % is scaled to controls: 0 for no effect and ±100 for the full control effect; nearly all actives have a fitted effect of over 50% in size. The note with it: ATP luminescence (CellTiter-Glo), 18 h; max response: hits give low values. Summed up: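 Readout is luciferase-coupled ATP content (CellTiter-Glo luminescence, 30 min room temperature) as a measure of metabolically competent cells. Parental HEK293 cells were plated 5 h or more before compound addition, then treated 18 h at 37 C.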

The nature of assay [6]: qHTS assay for cell viability of the p53RE-bla HCT-116 cell line (AID 743292). Also: % is scaled to controls: 0 for no effect and ±100 for the full control effect; nearly all actives have a fitted effect of over 55% in size. Summed up:
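Luminescent ATP quantitation (CellTiter-Glo) served as the viability read-out; reagent was added after 16 h compound exposure at 37 C and read after 30 min at room temperature. Cells: p53RE-bla HCT-116, 4,000 per well.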

Assay [7] can be described thus: qHTS assay to identify small molecule inhibitors of chordoma cells - UCH-1 (AID 1259355). Also: nearly all actives have a fitted effect of over 55% in size. Also: potency is read from the fitted curve at half-maximal effect; series mostly up to about 46 µM. Summed up: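 Screening used approved and investigational drugs in 15-point titration against 800 seeded cells per well. A fixed combination of auranofin with camptothecin, doxorubicin, rubitecan and topotecan followed compound addition, and growth was scored by CellTiter-Glo after 48hr.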

Take `Oc1cc(Cl)c(Cl)cc1Cl`: the Potency entry in assay [1], in assay [2], in assay [6] and in assay [7] was “inactive” in each case. Besides, the max response is 4.14% and 5.09% in assay [3]; 4.45% in assay [4]; -2.85% and 0.876% in assay [5].

As to `Clc1ccccc1Cl`, the Potency result in assay [1], in assay [2], in assay [6] and in assay [7] was “inactive” in each case. Besides, the max response in assay [3] was 1.42%; in assay [4], 10.6%; in assay [5] it was 2.94%.

Turning to `COc1ccc2c(c1OC)C(=O)OC2C1c2cc3c(cc2CCN1C)OCO3` (stereo not given), the Potency entry in assay [1], in assay [2], in assay [6] and in assay [7] was “inactive” each time. The max response in assay [3] was -15.1%; in assay [5], -5.26%.

As for `CCOP(=O)(OCC)O/C(=C/Cl)c1ccc(Cl)cc1Cl`, the Potency result in assay [1], in assay [6] and in assay [7] was “inactive” throughout. The max response was -18.8% and -8.15% in assay [3]; -0.665% in assay [4]; -28.5% and -27.3% in assay [5].

Turning to `CC(C)CCON=O`, the Potency result in assay [1], in assay [2], in assay [6] and in assay [7] was “inactive” throughout. Moreover, the max response in assay [3] is 1.97%; in assay [4] it was -1.81%; in assay [5], -5.29%.

Turning to `CCC1(c2ccccc2)C(=O)NC(=O)N(C)C1=O` (stereo not given), in assay [4], the max response is -0.22%. In addition, the Potency entry in assay [7] was “inactive”.

As for `CC(=O)O[C@H]1C[C@H](O[C@H]2[C@@H](O)C[C@H](O[C@H]3[C@@H](O)C[C@H](OC4CC[C@@]5(C)[C@H](CC[C@@H]6[C@@H]5CC[C@]5(C)[C@@H](C7=CC(=O)OC7)CC[C@]65O)C4)O[C@@H]3C)O[C@@H]2C)O[C@H](C)[C@H]1O[C@@H]1O[C@H](CO)[C@@H](O)[C@H](O)[C@H]1O` (stereo not given in full), the max response in assay [4] was 9.96%. Further, the Potency in assay [7] was 447 nM (active).

Consider `COCC(C)N(C(=O)CCl)c1c(C)csc1C` (stereo not given), for which the max response in assay [3] was -1.95%; in assay [4] it was -1.03%; in assay [5], -15.8%. Besides, the Potency entry in assay [6] and in assay [7] was “inactive” throughout.

On to `ClCC1CO1` (stereo not given), for which the Potency result in assay [1], in assay [2], in assay [6] and in assay [7] was “inactive” in each case. The max response in assay [3] is -2.98%; in assay [4], 11.4%; in assay [5], 3.04%.

`CC(Cc1ccccc1)NC=O` (stereo not given): the max response in assay [4] was -3.98%. Further, the Potency entry in assay [7] is “inactive”.

With `C[C@]12CCC(=O)C[C@@H]1CC[C@@H]1[C@@H]2CC[C@]2(C)[C@@H](O)CC[C@@H]12`, the Potency result in assay [1], in assay [2], in assay [6] and in assay [7] was “inactive” throughout. Moreover, the max response in assay [3] is -16.7% and -5.79%; in assay [4], 17.9%; in assay [5], -9.61% and -12.6%.

As for `ClC=C(Cl)Cl`, the Potency entry in assay [1], in assay [2], in assay [6] and in assay [7] was “inactive” throughout. Further, the max response is -6.12% and -5.8% in assay [3]; -0.112% in assay [4]; 5.41% and -9.88% in assay [5].

As to `C=CCN=C=S`, the Potency result in assay [1], in assay [6] and in assay [7] was “inactive” each time. In addition, the max response is 9.92% in assay [3], -13.2% in assay [4] and -7.74% in assay [5].

For the compound `CN1[C@H]2CC[C@@H]1[C@@H](C(=O)O)[C@@H](OC(=O)c1ccccc1)C2`, the max response in assay [4] is 17.6% and -3.85%. Also, in assay [7], the Potency result was “inactive”.

As to `N#CN`, the Potency entry in assay [1], in assay [6] and in assay [7] was “inactive” each time. In addition, the max response in assay [3] is -18.5%; in assay [4] it was 10.9%; in assay [5], -11.1%.

On to `CCCCNCC(O)c1ccc(O)cc1` (stereo not given), for which the max response in assay [4] was 15.5%. In addition, in assay [7], the Potency entry was “inactive”.

`Cc1cc(C)cc(C(=O)OC2C[C@H]3CC[C@@H](C2)N3C)c1` (stereo not given in full): the max response in assay [4] was 23%. Moreover, the Potency entry in assay [7] is “inactive”.

For the compound `C[C@@H]([C@H](O)c1ccccc1)N(C)C`, the max response in assay [4] was 8.71%. Moreover, the Potency entry in assay [7] was “inactive”.

For the compound `Cc1ccccc1-n1c(CF)nc2ccc(N)cc2c1=O`, the max response in assay [4] was -0.397%. Besides, the Potency result in assay [7] was “inactive”.

As to `CC(=O)O[C@H]1CC[C@H]2[C@@H]3CCC4=CC(=O)CCC4=C3C=C[C@]12C`, the max response in assay [4] was 5.16%. Moreover, in assay [7], the Potency entry is “inactive”.

In the case of `CCC1(C)CC(=O)NC(=O)C1`, in assay [4], the max response was 2.58%. In addition, the Potency entry in assay [7] is “inactive”.

In the case of `CCCC(C)C1(CC)C(=O)NC(=O)NC1=O` (stereo not given), in assay [4], the max response is -3.05%. In addition, the Potency result in assay [7] was “inactive”.

Turning to `CN[C@H]1C[C@@H](N)[C@H](O)[C@@H](O[C@@H]2O[C@H](CO)[C@H](O)[C@@H]3OC4(O[C@H]23)O[C@H](C(N)CO)[C@H](O)[C@H](O)[C@H]4O)[C@@H]1O` (stereo not given in full), in assay [4], the max response is -0.708% and -7.43%. Moreover, the Potency entry in assay [7] was “inactive”.

For `O[C@H]1[C@H]2[C@H](O)CCCN2C[C@H]1O`, the max response in assay [4] was -8.84%. Besides, in assay [7], the Potency entry is “inactive”.

In the case of `NCC(O)c1cccc(O)c1` (stereo not given), in assay [4], the max response is 13.2%. The Potency entry in assay [7] is “inactive”.

As to `CCN1C[C@]2(COC)[C@H](O)C[C@H](OC)[C@@]34[C@@H]5C[C@@]6(O)[C@H](OC(=O)c7ccccc7)[C@@H]5[C@@](OC(C)=O)([C@@H]([C@H](OC)[C@H]23)[C@@H]14)[C@@H](O)[C@@H]6OC`, the max response in assay [4] is -5.96%. In addition, in assay [7], the Potency result is “inactive”.

In the case of `FC(F)OC(F)(F)C(F)Cl` (stereo not given), in assay [4], the max response was -4.54%. Also, the Potency result in assay [7] was “inactive”.

`ClC1=C(Cl)[C@]2(Cl)[C@@H]3[C@H]4C[C@H]([C@@H]5O[C@H]45)[C@@H]3[C@@]1(Cl)C2(Cl)Cl`: the max response in assay [4] is 19.8%. In addition, the Potency result in assay [7] is “inactive”.

`CC(=O)OC1CN2CCC1CC2` (stereo not given): in assay [4], the max response is -0.102%. The Potency result in assay [7] was “inactive”.

In the case of `[S]=[Sb](=[S])[S][Sb](=[S])=[S]`, the max response in assay [4] is 3.55%. Besides, the Potency result in assay [7] was “inactive”.

With `OC[C@@H](O)[C@H]1O[C@@H]2O[C@H](C(Cl)(Cl)Cl)O[C@@H]2[C@H]1O`, in assay [4], the max response is 13.7%. In addition, the Potency entry in assay [7] was “inactive”.

As for `C[N+]1(C)[C@@H]2CC[C@H]1CC(OC(=O)c1c[nH]c3ccccc13)C2` (stereo not given in full), the max response in assay [4] is 8.77%. Further, the Potency result in assay [7] was “inactive”.

`CCCCC[C@@H](O)C1C(=O)OC(C)[C@H](O)/C=C/C=C/C=C/C=C/C=C(\C)C(O)C(O)C(O)C[C@H](O)C[C@H](O)C[C@H](O)C[C@H](O)C[C@@H]1O` (stereo not given in full): the max response in assay [4] is 0.532% and 10.2%. Also, in assay [7], the Potency entry is “inactive”.
